KCNQ2 pot = potentiators of rat KCNQ2 potassium channel; B-score at 10 µM; hit rate 0.54% among 310,000; CHO-K1 KCNQ2, FluxOR thallium flux fluorescence; stronger effect = higher value; AID 2239;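 active = fluorescence ratio B-score at least 3 SD of library B-scores, with initial fluorescence B-score within 3 of them, cut at about 5.3 in these data; same plate scores as AID 2156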;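 note: B-score of peak minus minimum over baseline fluorescence ratio after K+ and Tl+ stimulus; positive B-score means potentiation of KCNQ2 with more thallium influx and brighter signal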
KCNQ2 inh = KCNQ2 (rat) channel inhibition. O88943. CHO-K1 KCNQ2, FluxOR thallium flux, 20 min; stronger effect = lower value. B-score at 10 µM. hit rate 1.1% among 310,000. AID 2156;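 active = fluorescence ratio B-score at most minus 3 library SDs, with starting brightness B-score within 2 library SDs, cut at about -5.5 in these data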
Kir21 confirm = confirmation of mouse Kir2.1 potassium channel inhibitors. shares compounds with KCNQ2 pot. Tl flux remaining, % of negative control (stronger effect = lower value), % at 10 µM. hit rate 41% among 2,300. AID 2032. Kir2.1-expressing cells, FluxOR thallium flux fluorescence; stronger effect = lower value;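 active = Primary-screen hit whose thallium flux fell at least 3 control SD below untreated wells in both duplicates, with normal baseline fluorescence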;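 note: 0% = blank wells without stimulus and 100% = stimulated no-compound controls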
HEK293 ctr = alters thallium flux in parental HEK293 cells, Kir2.1 counter-screen; FluxOR signal as % of negative control (100 = no effect), % at 10 µM; hit rate 19% among 2,300; FluxOR thallium flux fluorescence; 0% = unstimulated blank wells; shares compounds with KCNQ2 pot;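 active = dye signal at least 3 control SD above or below untreated wells in both duplicates, raw fluorescence within 3, either direction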;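 note: percent is based on the flux ratio of peak minus minimum fluorescence over baseline F0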
CHO-K1 ctr = parental CHO-K1 activity in KCNQ2 potentiator counter-screen; hit rate 43% among 1,200; parental CHO-K1 cells, FluxOR thallium flux fluorescence; zero = vehicle mean+3SD, 100% = vehicle-minus-blank window; shares compounds with KCNQ2 pot; activity increase over 3SD of controls, % at 10 µM;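 active = signal rise of at least 3 SD above the untreated control mean, in both duplicate wells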;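 note: counter screen of KCNQ2 potentiator hits so any rise reflects channel-independent effects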
KCNQ1 sel pot = human KCNQ1 counter-target activity of KCNQ2 potentiators; CHO KCNQ1 stable, FluxOR thallium flux fluorescence; beyond 3SD, as % of vehicle-control signal; shares compounds with KCNQ2 pot; hit rate 28% among 1,200; activation over 3SD threshold, % at 10 µM; AID 2283;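 active = fluorescence ratio rise of at least 3 SD of vehicle wells above their mean, in both replicate wells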;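 note: 0% = vehicle mean plus 3 SD and 100% = vehicle minus unstimulated blank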
KCNQ2 pot conf = confirmation of rat KCNQ2 potassium channel potentiators. shares compounds with KCNQ2 pot. CHO-KCNQ2 cells, FluxOR thallium flux fluorescence. potentiation, less the hit threshold, % at 10 µM. hit rate 68% among 1,200;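 active = fluorescence ratio rising 3 SD or more over the vehicle control mean in both replicates, plus primary screen hit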;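 note: peak minus minimum thallium fluorescence divided by baseline after K/Tl stimulus; 0% = vehicle mean plus 3 SD and 100% = vehicle minus unstimulated blank difference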
Kir2-1 sel = mouse Kir2.1 off-target activity of KCNQ2 potentiators; AID 2345; hit rate 2% among 1,200; activity over 3SD threshold, % at 10 µM; HEK293 Kir2.1, FluxOR thallium flux fluorescence; shares compounds with KCNQ2 pot;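 active = fluorescence ratio rise of at least 3 SD above the vehicle-control mean, seen in both replicates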;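 note: 0% = vehicle mean plus 3 SD and 100% = vehicle minus no-stimulus blank window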
KCNQ2 W236L MoA = KCNQ2 potentiators acting on retigabine-insensitive rat KCNQ2 W236L mutant; CHO KCNQ2-W236L, automated patch clamp current; shares compounds with KCNQ2 pot; current increase over 3SD of negative controls (%), stronger effect = higher value, % at 25 µM; hit rate 10% among 940;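 active = current increase at least 3 SD of the untreated controls above them in both duplicate recordings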
Target sequence (O88943 whole entry W236L, looked up): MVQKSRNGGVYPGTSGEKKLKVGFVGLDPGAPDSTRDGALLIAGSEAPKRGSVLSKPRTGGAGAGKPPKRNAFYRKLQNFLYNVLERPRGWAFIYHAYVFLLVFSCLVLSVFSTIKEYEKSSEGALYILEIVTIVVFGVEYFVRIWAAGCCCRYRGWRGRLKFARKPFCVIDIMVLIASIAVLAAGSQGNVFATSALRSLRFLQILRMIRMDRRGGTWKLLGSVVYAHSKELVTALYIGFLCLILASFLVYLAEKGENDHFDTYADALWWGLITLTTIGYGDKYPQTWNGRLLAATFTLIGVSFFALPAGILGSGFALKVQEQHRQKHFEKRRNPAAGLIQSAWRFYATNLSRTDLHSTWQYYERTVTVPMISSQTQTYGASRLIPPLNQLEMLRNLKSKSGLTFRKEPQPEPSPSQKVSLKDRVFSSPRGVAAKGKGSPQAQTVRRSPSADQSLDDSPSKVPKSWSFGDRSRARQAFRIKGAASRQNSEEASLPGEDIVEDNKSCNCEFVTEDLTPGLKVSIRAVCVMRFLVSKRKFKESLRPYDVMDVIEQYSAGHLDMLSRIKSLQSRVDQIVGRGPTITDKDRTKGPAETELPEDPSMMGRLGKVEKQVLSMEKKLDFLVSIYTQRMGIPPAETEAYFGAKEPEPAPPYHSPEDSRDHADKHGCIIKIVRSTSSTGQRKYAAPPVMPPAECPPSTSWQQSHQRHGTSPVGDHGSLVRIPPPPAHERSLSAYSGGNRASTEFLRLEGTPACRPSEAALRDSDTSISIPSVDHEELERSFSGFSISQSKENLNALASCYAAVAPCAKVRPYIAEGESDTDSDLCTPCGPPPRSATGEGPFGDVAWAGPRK
Active calls of the source: *; i = inactive; . = no result given. An excerpt weighted towards active compounds, which were near 1.6% of everything screened.

SMILES | KCNQ2 pot | KCNQ2 inh | Kir21 confirm | HEK293 ctr | CHO-K1 ctr | KCNQ1 sel pot | KCNQ2 pot conf | Kir2-1 sel | others
COc1ccccc1-c1nc(=S)c(C(C)=O)c(C)[nH]1 | 0.12 | i | . | . | . | . | . | .
O=C(Cn1c2c(c(-c3ccccc3)cc1=O)CCCC2)N1CCCCCC1 | 8.4* | i | i | i | 34* | 19* | 12* | -32 | KCNQ2 W236L MoA=i
C=CCN(CC=C)C(=S)NC(=O)c1ccc(OC)c(Br)c1 | 7.2* | i | i | 336%* | 1.9* | 20* | 20* | -25 | KCNQ2 W236L MoA=i
COC(=O)c1sccc1NC(=S)NCc1ccc(Cl)cc1 | 7.2* | i | i | 212%* | 2.7* | -20 | 38* | -22 | KCNQ2 W236L MoA=i
CC(Nc1ccc(Cl)cc1)c1cc(Cl)ccc1O (centres undefined) | 4.2 | i | 59%* | i | . | . | . | .
CCOC(=O)c1cnc2c(C)cccc2c1NCCc1ccc(OC)c(OC)c1 | . | i | i | i | . | . | . | .
COc1ccc(NC(=O)CC23CC4CC(CC(Br)(C4)C2)C3)c(OC)c1 | 16* | i | i | i | -1 | 2.8* | 72* | -30 | KCNQ2 W236L MoA=i
COc1ccc(C(=O)CNc2ccc(C)cc2C)cc1 | . | i | . | . | . | . | . | .
O=C(CSc1nnc(-c2ccc(C(F)(F)F)cn2)s1)c1ccc(Cl)cc1 | 1.3 | i | . | . | . | . | . | .
CCOC(=O)C(NS(=O)(=O)c1ccc(Br)cc1)C(C)C (centres undefined) | 0.59 | i | 42%* | i | . | . | . | .
Cc1ccc(NC(=O)C2CCN(S(=O)(=O)c3ccc(N4CCCC4=O)cc3)CC2)cc1Cl | 0.72 | i | . | . | . | . | . | .
COc1ccc(NC(=O)CN2CCc3ccccc3C2)c([N+](=O)[O-])c1 | . | i | . | . | . | . | . | .
Cc1cccc(C(=O)CC(=O)c2cc(Cl)ccc2O)c1 | 0.16 | i | . | . | . | . | . | .
O=C(NC(Cc1ccccc1)c1ccc2c(c1)OCCCO2)c1ccccc1F (centres undefined) | . | i | . | . | . | . | . | .
CCC(C)C(NS(=O)(=O)c1ccc(C)cc1)C(=O)O (centres undefined) | 0.45 | i | . | . | . | . | . | .
N#CC1=C(SCC(=O)NCc2ccccc2)NC(=O)CC1c1ccco1 (centres undefined) | 0.02 | i | . | . | . | . | . | .
CN1CCN(CC#CC(C)(O)C2CC3C=CC2C3)CC1 (centres undefined) | 5.4* | i | i | i | -3 | -39 | -10 | -37
CC(C)c1ccc2nc(NC(=O)C3CC3)sc2c1 | 5.6* | i | i | 68%* | 21* | -8 | 28* | -32 | KCNQ2 W236L MoA=27%*
CC(C)Cc1nc(SCC(=O)N2CCCC2)c2c(=O)n(C)c(=O)n(C)c2n1 | 6.5* | i | i | i | 33* | -10 | 19* | -9 | KCNQ2 W236L MoA=i
Cc1nnc(SCC(=O)NC2CC2)s1 | 0.61 | i | . | . | . | . | . | .
O=C(O)c1ccc(N2C(=O)CC(N3C(=O)/C(=C/c4ccc(Cl)cc4)SC3=S)C2=O)cc1 (centres undefined) | 1.1 | i | . | . | . | . | . | .
CCOC(=O)CNC1CC(=O)N(c2ccc(Br)cc2)C1=O (centres undefined) | 0.09 | i | . | . | . | . | . | .
O=[N+]([O-])c1ccccc1/C=C/C=N/Nc1ccc(S(=O)(=O)Nc2ccc(Cl)cc2)cc1[N+](=O)[O-] | . | i | . | . | . | . | . | .
Cc1ccc(NC(=O)NCCN2CCCCC2)cc1C | 0.73 | i | . | . | . | . | . | .
O=C(c1cc(C2CC2)on1)N1CCN(c2ccccc2)CC1 | 0.01 | i | . | . | . | . | . | .
COc1cc(C2=NOC(C(=O)N3CCN(c4ccc(F)cc4)CC3)C2)cc(OC)c1OC (centres undefined) | . | i | . | . | . | . | . | .
CCc1nnc(NC(=O)CN2CCN(Cc3ccc(C)cc3)CC2)s1 | 0.18 | i | . | . | . | . | . | .
Cc1oc2c(cc(NS(=O)(=O)c3ccc(F)cc3)c3ccccc32)c1C(=O)O | . | i | . | . | . | . | . | .

From PubChem
